This is a sample that favours compounds with a hit; in the whole collection about 7.4% have one here.
FLuc modulator – counter-screen for miR-21 project: firefly luciferase inhibitors or activators; P08659; AID 588342; purified FLuc, Km substrates, luminescence inhibition; 6.9% of 360,000 active; Potency, µM (series often up to 57.5 µM), for inactives: at the highest dose activity change, negative = inhibition, usual class: inhibitors;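 further: plate controls were vehicle for no effect and reference inhibitor for full effect; nearly all actives have a fitted effect of over 55% in size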
Target sequence (P08659 whole entry, looked up): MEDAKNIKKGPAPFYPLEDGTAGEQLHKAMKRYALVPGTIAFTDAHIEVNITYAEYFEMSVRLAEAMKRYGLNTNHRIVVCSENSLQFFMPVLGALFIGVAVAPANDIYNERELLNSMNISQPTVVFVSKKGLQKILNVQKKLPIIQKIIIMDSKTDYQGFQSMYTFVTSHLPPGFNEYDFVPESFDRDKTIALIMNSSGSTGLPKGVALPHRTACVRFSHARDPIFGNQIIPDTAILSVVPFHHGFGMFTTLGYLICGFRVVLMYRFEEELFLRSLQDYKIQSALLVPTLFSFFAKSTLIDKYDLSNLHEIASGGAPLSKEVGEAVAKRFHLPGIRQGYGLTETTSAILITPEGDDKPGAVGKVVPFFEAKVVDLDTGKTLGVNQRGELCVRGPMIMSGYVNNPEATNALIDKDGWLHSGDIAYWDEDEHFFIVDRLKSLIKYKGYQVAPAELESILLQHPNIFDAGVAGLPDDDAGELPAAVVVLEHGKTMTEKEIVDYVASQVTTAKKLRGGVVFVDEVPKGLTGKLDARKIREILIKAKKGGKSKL
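Purified P. pyralis luciferase, 10 nM final, with Km-level 10 uM D-luciferin and 10 uM ATP in 50 mM Tris acetate pH 7.5, 10 mM Mg acetate, 0.01% Tween-20, 0.05% BSA; 6-point qHTS titration about 60 µM downward; luminescence read.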
Rab9 prom act – Rab9 promoter activation; Huh7 Rab9 promoter-luciferase reporter, luminescence, 24 h; Potency, µM (doses to about 9.22 µM), for inactives: at the highest dose activation, negative = inhibition, most hits filed as activators; 2.8% of 320,000 active; further: % of control where 0% means no effect; nearly all actives have a fitted effect of over 60% in size
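Stable Rab9-luc Huh7, 1500 cells/well, 2 h settle; cmpd in DMSO, 24 h, 37 °C/5% CO2; luciferase reagent 10 min RT; luminescence.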
SMN2 splice enh – enhancers of SMN2 splice variant expression | HEK293 SMN2-luciferase splicing reporter, luminescence, 30-36 h | Potency, µM (doses to about 46.1 µM), without a hit: at the top dose activity change, positive = activation, usual class: activators | 2.8% of 210,000 active | AID 1458; further: % of control where 0% means no effect; nearly all actives have a fitted effect of over 55% in size
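HEK293 cells carry an SMN2 […]–luciferase reporter in which exon 7 inclusion puts luciferase in frame. Cells were plated 10-12 h before compound addition, then incubated 30-36 h at 37C. ONE-Glo luminescence was read; sodium butyrate at 4.5 mM final served as control.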
ELG1 genotox – inducers of genotoxicity in HEK293T ELG1-luciferase cells; Potency, µM (series often up to 46 µM), without a hit: at the highest dose activity change, positive = activation, usual class: activators; AID 504466; HEK293T ELG1-luciferase reporter, luminescence, 16 h; 1.3% of 330,000 active; further: % of control where 0% means no effect; nearly all actives have a fitted effect of over 60% in size
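HEK293T cells expressing luciferase-tagged ELG1 were treated with compound or DMSO for 16 hr at 37°C. Luciferase activity was then read after 30 min with ONE-Glo at room temperature; rising signal flags genetic stress.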
NPC1 prom act – activates the NPC1 promoter; 2.4% of 320,000 active; AID 485313; Huh7 NPC1 promoter luciferase reporter, 24 h; Potency, µM (highest dose often 9.22 µM), for the others: top-dose activation, most hits filed as activators; further: % of control where 0% means no effect; nearly all actives have a fitted effect of over 60% in size
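NPC1 promoter–luciferase Huh7 cells; 24 h compound; luminescence.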
The depositor's hits bear a star; ? = inconclusive; . = not tested or not shown; [ ] = remark or other dose. The call rests on the fitted dose curve; in most records, active means well fitted curve in the direction sought with a large enough effect; inconclusive means small, poorly fitted or top-dose-only effect, or another doubt; inactive means no such curve, though single readings can be large; an effect the other way counts as inactive or inconclusive. Potency means the concentration at half of the fitted maximal effect.

SMILES	FLuc modulator	Rab9 prom act	SMN2 splice enh	ELG1 genotox	NPC1 prom act
C/C(=N\Nc1cccc2cccnc12)c1ccccc1O	1.2µM*	?	25µM*	?	14%
CC(Cc1ccco1)NC(=O)c1cccc(S(=O)(=O)N(C)C)c1 (stereo not given)	?	?	.	15µM*	?
CCOc1ccc2nc(NC(=O)CCC(=O)c3cccs3)sc2c1	1.9µM*	4.5µM*	13µM*	10µM*	3.2µM*
c1ccc(-c2csc(NC3CCCCC3)n2)cc1	1.7µM*	1µM*	.	5.2µM*	0.79µM*
CCOC(=O)CNC(=O)CSc1cc(C)nc2ccc(OC)cc12	6.7µM*	3.2µM*	.	?	4µM*
Cc1cccc(NC(=O)Nc2ccc([N+](=O)[O-])cc2)n1	2%	2.2µM*	23%	9%	?
Cc1ccc(-n2nc(C)c3nc(CCC(=O)Nc4ccc(F)cc4)c(=O)n(C)c32)cc1	-2%	.	.	.	.
Cc1cccc(C(=O)Nc2ccc(N3CCN(S(C)(=O)=O)CC3)cc2)c1	?	4µM*	?	14%	4.5µM*
O=C(O)c1sccc1S(=O)(=O)Nc1ccc(Cl)cc1	.	.	-7%	.	.
CCc1nc(Nc2cccc(O)c2)c2oc3ccccc3c2n1	19µM*	1%	.	-10%	12%
S=c1[nH]nc(-c2ccncc2)n1/N=C/C=C/c1ccccc1	?	-1%	.	-12%	-1%
O=C(Nc1nc2cc3c(cc2s1)OCO3)c1cccc(N2C(=O)CCC2=O)c1	0.95µM*	29%	.	8%	24%
O=C(N/N=C(\c1ccccc1)c1cccnc1)c1cccc(F)c1	-5%	-37%	.	16µM*	-13%
CCn1cc2nc(SCC(=O)Nc3ccccc3F)n(Cc3ccc(C)cc3)c(=O)c2n1	-18%	.	.	.	.
Cc1ccc(NC(=O)c2ccc3c(O)c(S(=O)(=O)c4ccccc4)c(=O)[nH]c3c2)cc1Cl	11µM*	.	.	.	.
CCNC(=S)NNC(=O)c1cc(C)nc2ccccc12	-14%	-8%	16%	-1%	-3%
CN(C)S(=O)(=O)c1ccc(NC(=O)c2ccccn2)cc1	13µM*	1.6µM*	11µM*	?	2.5µM*
O=C(OCc1ccccc1)c1ccc2c(c1)-c1ccccc1C2=O	?	?	13µM*	10µM*	?
S=C(S)NCCCn1ccnc1	.	.	-5%[9.22 µM]	.	.
Cc1cc(C)cc(C(=O)Nc2ccc(N3CCCC3)cc2)c1	1.9µM*	1µM*	8.9µM*	?	2.2µM*
COc1ccccc1OCCCC(=O)Nc1nccs1	12µM*	2.2µM*	.	?	?
Cn1cccc1CC(=O)N/N=C/c1cccc2ccccc12	-2%	2%	8%	1%	5%
OCC(CO)(CO)N=Cc1c(O)ccc2ccccc12	0%	11%	-9%	-11%	-2%
CCOC(=O)c1cccc(NC(=O)C2CCN(S(=O)(=O)c3ccc4c(c3)oc(=O)n4C)CC2)c1	1%	.	-30%	.	.
Cc1nn(-c2ccccc2)c(Cl)c1/C=C/C(=O)c1ccccc1	3.8µM*	0%	-18%	18µM*	-1%
SMILES	FLuc modulator	Rab9 prom act	SMN2 splice enh	ELG1 genotox	NPC1 prom act
COc1ccc2nc3sc(C(=O)NCCN4CCc5ccccc5C4)cc3cc2c1	?	13%	4%	7%	2%
CCc1nn(CC(=O)NCc2ccccc2Cl)c(=O)c2cc3ccccc3n12	-3%	.	-1%	.	.
CC(=O)c1csc(-c2ccccc2)n1	?	12%	0%	10%	-1%
Cc1cc(NC(=O)c2ccco2)cc(-c2nc3cc(Cl)ccc3o2)c1O	-3%	.	2%	.	.
COc1ccc(-n2ncc3c(NCc4cccs4)ncnc32)cc1	9.5µM*	1.1µM*	?	?	2.5µM*
COc1ccc(/C=N\NC(=O)C2=NNC(=O)C2C)cc1 (stereo not given)	6µM*	?	7%	?	?
CC1CCCN(C(=O)c2cc3ccc4cccnc4c3[nH]2)C1 (stereo not given)	0.43µM*	.	.	.	.
CCN(CC)c1ccc(C=C2C(=O)OC3(CCCCC3)OC2=O)cc1	?	10%	-6%	0%	-5%
O=C(Nc1ccc(Cl)c(Cl)c1)N1CCC(N2CCCCC2)CC1	2%	-3%	-1%	3%	-4%
COc1ccccc1N1CCN(c2cc(N3CCCC3)nc(C)n2)CC1	7%	-5%	-40%	-5%	-6%
CCOC(=O)C1CCN(C(=O)Nc2ccc3nc(-c4ccco4)c(-c4ccco4)nc3c2)CC1	?	0%	4%	-5%	0%
COc1ccc(-n2ccn(CC(=O)NCCc3ccccc3)c(=O)c2=O)cc1OC	0%	.	.	.	.
O=[N+]([O-])c1ccc(/C=C/c2ccc3cccc([N+](=O)[O-])c3n2)cc1	-3%	10%	-41%	4%	0%
CCOc1ccc(NC(=O)CSc2ncn[nH]2)cc1	?	22%	1%	11%	11%
O=C(COc1ccccc1Cl)Nc1ccc(Cl)cn1	0.95µM*	1.4µM*	11µM*	3.2µM*	2.2µM*
O=C1/C(=C/c2cccs2)CCC/C1=C\c1cccs1	1.9µM*	3.5µM*	.	?	1.3µM*
CC(C)(C)C(=O)[C@H](C(c1ccccc1)N1CCOCC1)N1CCOCC1 (stereo not given in full)	.	.	1%[9.22 µM]	.	.
COc1cccc(-c2cc(C(=O)NCCc3ccc(C)cc3)[nH]n2)c1	-16%	.	.	.	.
CSc1ccccc1C(=O)Nc1ccc(C)c(C)c1	15µM*	?	?	?	?
C/C(=N\Nc1ccc(C(=O)O)cc1)c1ccc2c(c1)Nc1ccccc1S2	2.1µM*	?	.	11%	?
CN(C)c1cccc(C(=O)NNC(=O)CN2C(=O)C3CC=CCC3C2=O)c1 (stereo not given)	.	.	.	10µM*	.
COc1ccc(N2CCN(C(=O)CCCOc3cc(=O)n(C)c4ccccc34)CC2)cc1	3%	2%	-8%	0%	-1%
COc1ccc(/C(O)=C(\C#N)c2nc3ccccc3n2C)cc1OC	-17%	0%	-15%	3%	0%
O=C(Nc1ccc(OC(F)(F)F)cc1)c1cnccn1	12µM*	2.8µM*	.	?	1.8µM*
COc1cc(C)ccc1OCc1cc(C(=O)N2CCCCCC2)no1	?	22%	.	2%	18%
CC1CCCN(C(=O)COc2ccc(-c3ccccc3)cc2)C1 (stereo not given)	?	16%	14%	7%	1%
Cc1ccc(NC(=O)Nc2ccccc2C(N)=O)cc1	2.7µM*	15%	.	12%	17%
CCOC(=O)c1ccc(NC(=O)c2c(NCc3ccc(OC)c(OC)c3OC)sc3c2CCC(C)C3)cc1 (stereo not given)	-8%	.	.	.	.
Cc1cnc(C(=O)OCC(=O)c2c[nH]c3ccccc23)cn1	-10%	1%	.	3%	-2%
COC(=O)c1ccc(-c2noc(CN3C[C@H]4CC[C@H]3C4)n2)cc1	21µM*	?	.	?	?

Compound activity: PubChem BioAssay, National Center for Advancing Translational Sciences (NCATS)
